Over roughly 35,000 sequences, “fluorescence intensity (a.u.)” has its median near 10,000; the highest 2% begin near 52,000. The sample as a whole holds a higher share of the highest values than the screen did.
The sequences below were run against T1, OsWOX13 (Oryza sativa, UniProt Q5QMM3 1-267) (assay: protein-binding microarray (RPBM); PBS, 2% BSA, 51.3 ng/ul salmon testes DNA, 50 uM zinc acetate, 200 nM TF, 25 C, 1 h; high values mean tight binding). Conditions: protein: recombinant; tags: N-terminal polyhistidine and DsRed monomer fusion (pET32a); label: CyDye5-dUTP incorporated in the synthesized complementary strand; 3' TTTTT single-stranded linker to array surface; dsDNA, one strand shown.
T1 sequence: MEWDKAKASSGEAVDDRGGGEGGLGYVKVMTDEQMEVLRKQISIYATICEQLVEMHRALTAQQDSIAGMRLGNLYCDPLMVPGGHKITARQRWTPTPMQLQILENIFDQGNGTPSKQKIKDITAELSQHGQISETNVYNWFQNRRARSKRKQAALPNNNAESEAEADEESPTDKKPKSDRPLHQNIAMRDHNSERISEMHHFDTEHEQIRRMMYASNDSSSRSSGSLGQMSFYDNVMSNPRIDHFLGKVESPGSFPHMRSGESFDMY
Procedure, shortened: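 A custom Agilent array was converted to double-stranded form by primer extension with Cy5-dUTP and blocked with 2% BSA. Protein at 200 nM in PBS with 2% BSA, salmon testes DNA and 50 µM zinc acetate was applied for 1 h at 25 °C, followed by washing. The proteins were polyhistidine–DsRed N-terminal fusions of transcription factors, expressed in E. coli BL21-CodonPlus and Ni–NTA-purified. The binding signal is per-feature fluorescence intensity (arbitrary units) from an Axon 4000B scanner.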

| Sequence | binding signal |
| --- | --- |
| TTTAATTGATTTTGTTTAGAATTTGAGGACATGATCCACGCGGAGTCACCTAGTGCAG | 62900 fluorescence intensity (a.u.) |
| TTTAAATTTTAATGATCGGTGATTTTGTGCAGGGAAAACGCGGAGTCACCTAGTGCAG | 24200 fluorescence intensity (a.u.) |
| TAGTAATTGATTGCTGCCAAGATTACATTACTGCCCAATACGGAGTCACCTAGTGCAG | 65500 fluorescence intensity (a.u.) |
| TGGAGAGTTTTGATTGGTTGGGAAGAGAATGTTGATAGAGCGGAGTCACCTAGTGCAG | 20200 fluorescence intensity (a.u.) |
| ACCCCGAGCTGATTATCTCTGAACGTACGATCAAGCCGTCCGGAGTCACCTAGTGCAG | 6180 fluorescence intensity (a.u.) |
| AATTGATTAAGATGATGATGAAAGATAATACAGCTCGATCCGGAGTCACCTAGTGCAG | 27100 fluorescence intensity (a.u.) |
| ATAAAGTGATTTAATTTTAGTTAAAGTTAAACTACTTTAACGGAGTCACCTAGTGCAG | 21100 fluorescence intensity (a.u.) |
| TATCGATCGATTGATTGCTATAGCTAGGTCAAATCGATCGCGGAGTCACCTAGTGCAG | 28100 fluorescence intensity (a.u.) |
| TTGCAAAACTGGCTTAATTGATTCCATATTTCCATTCCACCGGAGTCACCTAGTGCAG | 32200 fluorescence intensity (a.u.) |
| CACTCTTGCATTTCTTTGATTGCAAATTTCCAAGGCAGAACGGAGTCACCTAGTGCAG | 5250 fluorescence intensity (a.u.) |
| AGTGATGGCATTGACTGACTTGGGGAAGGAAACAATCGAGCGGAGTCACCTAGTGCAG | 16000 fluorescence intensity (a.u.) |
| TATAATTGATGTACATCGATGATTAATTCTCTAACAGATCCGGAGTCACCTAGTGCAG | 62300 fluorescence intensity (a.u.) |
| AGCTAAATTGATTCGTGCACCCAAGTCAACAAGAAAACGTCGGAGTCACCTAGTGCAG | 38900 fluorescence intensity (a.u.) |
| GCCTAATTAGTCCATGATTAGCTATAAGTGCTACAATAACCGGAGTCACCTAGTGCAG | 28100 fluorescence intensity (a.u.) |
| GTTACCTATTAATTAATAGGAAGATGATATAAATAGTTTACGGAGTCACCTAGTGCAG | 19400 fluorescence intensity (a.u.) |
| GTAGATATTGATGATTTATATAACTTTGTTGTTGATGACTCGGAGTCACCTAGTGCAG | 14500 fluorescence intensity (a.u.) |
| CTCGCCGTCCATCCTTCCCTGCGTCCAATCCCCACCCTCCCGGAGTCACCTAGTGCAG | 60200 fluorescence intensity (a.u.) |
| ATTAGCGCATGATTAATTGATTATTAACTATTTTAAACTTCGGAGTCACCTAGTGCAG | 27400 fluorescence intensity (a.u.) |
| GTATGATTGGTTATGTAAAGTTTGTTTCTTGTTCTAGAGGCGGAGTCACCTAGTGCAG | 58400 fluorescence intensity (a.u.) |
| TGTATGTGTGTACTCGTAATTAGTGAGAATTTAAATTCATCGGAGTCACCTAGTGCAG | 3820 fluorescence intensity (a.u.) |
| TGCGAAATTTAGCGTGAGAAATTAAGTGATTGATTGAGAGCGGAGTCACCTAGTGCAG | 26900 fluorescence intensity (a.u.) |

| Sequence | binding signal |
| --- | --- |
| TCCACTCAATCTTCTGTTTCTATTTCCCCGTAATCGAAGCCGGAGTCACCTAGTGCAG | 4630 fluorescence intensity (a.u.) |
| TTGTAATTAGTAGGGTGATTACTATTTGGTAATCATAAGTCGGAGTCACCTAGTGCAG | 33000 fluorescence intensity (a.u.) |
| GATTAGATTGATCATTGATCGATCAGTGCCATTAATTGAGCGGAGTCACCTAGTGCAG | 30900 fluorescence intensity (a.u.) |
| ACAATGATTGGGTCTTAAGATTTTCTTTAATTATTCGACGCGGAGTCACCTAGTGCAG | 58300 fluorescence intensity (a.u.) |
| TTGGCGATTGATTGGGGAAAGGAAACTTTGCTAGGTCAATCGGAGTCACCTAGTGCAG | 53500 fluorescence intensity (a.u.) |
| AATATATGGATAATTGTACTAGATTATCCTATTTCATACACGGAGTCACCTAGTGCAG | 6460 fluorescence intensity (a.u.) |
| TAAATTGTACATGATATATGTCAAGTGTCAACGTCTGATTCGGAGTCACCTAGTGCAG | 5030 fluorescence intensity (a.u.) |
| CCAGATTGATGGCTATCATCAGGCCATGCTGTTCTCGTCTCGGAGTCACCTAGTGCAG | 59800 fluorescence intensity (a.u.) |
| TATAATTACATTGTAACTGTATTGTAAATACATTTTAATTCGGAGTCACCTAGTGCAG | 5830 fluorescence intensity (a.u.) |
| GGTAAATTGCAATACTCCGGATGTTCAGAGACAATAAGAGCGGAGTCACCTAGTGCAG | 13900 fluorescence intensity (a.u.) |
| TGTTGTGATTGGTTGAGAAATGTGGGTATGTGAGAAAATACGGAGTCACCTAGTGCAG | 15200 fluorescence intensity (a.u.) |
| GTGTGTGATGGGTTAATCGATGTGCTATGTTATTGGTTTCCGGAGTCACCTAGTGCAG | 5310 fluorescence intensity (a.u.) |
| GTATGTGATTTTCTTTAATTAGAGTTCTTGCCTAAGGTTGCGGAGTCACCTAGTGCAG | 38300 fluorescence intensity (a.u.) |
| CTCCGGTTTAATTTTAATTGATGTTTTGGACAATGGCACGCGGAGTCACCTAGTGCAG | 44900 fluorescence intensity (a.u.) |
| TGGAACATTGTTGATTGGCGAGCTGGCACGCATGCTAGGTCGGAGTCACCTAGTGCAG | 18600 fluorescence intensity (a.u.) |
| GTGTGATTTGCTAATTGGGTTTGTTATGAAGCTGGTTATCCGGAGTCACCTAGTGCAG | 54000 fluorescence intensity (a.u.) |
| GCTCTAAGGGTGGGTTTTGATGGGAGGTTTTGGATGGATACGGAGTCACCTAGTGCAG | 6370 fluorescence intensity (a.u.) |
| GTGCTCTAATTATTTGTATCTTACAGATAGATGACAGAGCCGGAGTCACCTAGTGCAG | 19100 fluorescence intensity (a.u.) |
| ACACAATTATGTCAAGTTCAATTCTCAAGTTTGAATTGGGCGGAGTCACCTAGTGCAG | 5050 fluorescence intensity (a.u.) |
| GGCTAATAGTAGGTTGATTAGTCCTTATTGTGCTTGCCCTCGGAGTCACCTAGTGCAG | 28500 fluorescence intensity (a.u.) |
| AATTTGAAATTTCAAACTTAATTTTAACATTGATTTTGAGCGGAGTCACCTAGTGCAG | 6660 fluorescence intensity (a.u.) |

From article PMC7819943, “Rice protein-binding microarrays: a tool to detect cis-acting elements near promoter regions in rice”
